Data published in PMC7862700, “An all-to-all approach to the identification of sequence-specific readers for epigenetic DNA modifications on cytosine”.

How the values were obtained:
Assay in all cases: DAPPL (digital affinity profiling via proximity ligation, sequencing); 10 mM Tris-HCl pH 7.5, 50 mM NaCl, 1 mM DTT, 4% glycerol, room temperature, 30 min; GST-TFs on glutathione beads, 16-mer random dsDNA library, 0.1% formaldehyde crosslink after washing; high values mean tight binding
[1] = target: T1, FLI1 (Homo sapiens, UniProt Q01543 1-452); details: protein: recombinant; tags: N-terminal GST; dsDNA, one strand shown
T1 sequence: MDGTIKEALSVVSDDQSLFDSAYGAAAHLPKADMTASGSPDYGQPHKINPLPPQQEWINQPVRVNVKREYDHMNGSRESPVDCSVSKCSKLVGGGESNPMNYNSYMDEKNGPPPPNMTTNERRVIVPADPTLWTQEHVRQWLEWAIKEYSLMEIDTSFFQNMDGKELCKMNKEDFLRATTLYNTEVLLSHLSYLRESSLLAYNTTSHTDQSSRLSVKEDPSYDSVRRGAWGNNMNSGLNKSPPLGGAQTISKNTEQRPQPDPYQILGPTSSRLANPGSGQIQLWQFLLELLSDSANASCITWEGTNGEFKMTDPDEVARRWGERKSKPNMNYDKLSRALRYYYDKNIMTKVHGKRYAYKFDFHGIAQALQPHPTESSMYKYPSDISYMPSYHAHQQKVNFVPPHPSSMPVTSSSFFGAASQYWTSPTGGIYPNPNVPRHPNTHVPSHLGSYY
How it was run: (§1)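 GST fusions of human transcription factors were expressed in yeast and captured with glutathione beads. Once given DNA barcodes and pooled alongside a tag-only sample, they were incubated for 30 min at room temperature with 200 nmole of a random double-stranded 16-mer DNA library in Tris/NaCl/DTT/glycerol buffer, then washed, crosslinked (0.1% formaldehyde), proximity-ligated, PCR-amplified and sequenced on an Illumina NextSeq500. The binding signal of each hexamer is its read frequency for a factor divided by its frequency for the tag-only sample.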

[2] = target: T2, ELK1 (Homo sapiens, UniProt P19419 1-428); details: protein: recombinant; tags: N-terminal GST; dsDNA, one strand shown
T2 sequence: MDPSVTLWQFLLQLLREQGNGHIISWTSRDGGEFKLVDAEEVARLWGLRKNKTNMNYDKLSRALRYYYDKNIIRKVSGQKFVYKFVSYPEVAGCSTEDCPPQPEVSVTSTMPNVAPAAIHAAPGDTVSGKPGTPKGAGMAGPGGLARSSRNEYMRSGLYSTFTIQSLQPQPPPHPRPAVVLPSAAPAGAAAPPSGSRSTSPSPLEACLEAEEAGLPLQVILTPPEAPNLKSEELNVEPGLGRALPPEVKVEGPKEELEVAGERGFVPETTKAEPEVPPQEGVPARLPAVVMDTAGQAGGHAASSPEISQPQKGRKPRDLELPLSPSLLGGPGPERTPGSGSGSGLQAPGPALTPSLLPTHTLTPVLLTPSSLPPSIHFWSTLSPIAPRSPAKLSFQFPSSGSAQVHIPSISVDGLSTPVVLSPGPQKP
How it was run: as §1

[3] = target: T3, GABPA (Homo sapiens, UniProt Q06546 1-454); details: protein: recombinant; tags: N-terminal GST; dsDNA, one strand shown
T3 sequence: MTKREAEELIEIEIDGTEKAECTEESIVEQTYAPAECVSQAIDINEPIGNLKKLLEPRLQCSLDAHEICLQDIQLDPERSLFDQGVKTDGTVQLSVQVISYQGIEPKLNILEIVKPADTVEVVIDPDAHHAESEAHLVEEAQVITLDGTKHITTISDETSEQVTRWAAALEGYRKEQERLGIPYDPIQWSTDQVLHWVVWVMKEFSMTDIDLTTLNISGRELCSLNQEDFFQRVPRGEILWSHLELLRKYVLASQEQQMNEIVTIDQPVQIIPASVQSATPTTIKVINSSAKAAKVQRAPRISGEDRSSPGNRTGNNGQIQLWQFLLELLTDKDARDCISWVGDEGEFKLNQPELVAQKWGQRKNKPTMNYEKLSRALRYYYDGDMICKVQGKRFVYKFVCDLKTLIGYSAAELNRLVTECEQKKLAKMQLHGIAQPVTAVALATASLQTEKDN
How it was run: as §1

[4] = target: T4, ERG (Homo sapiens, UniProt P11308 1-479); details: protein: recombinant; tags: N-terminal GST; dsDNA, one strand shown
T4 sequence: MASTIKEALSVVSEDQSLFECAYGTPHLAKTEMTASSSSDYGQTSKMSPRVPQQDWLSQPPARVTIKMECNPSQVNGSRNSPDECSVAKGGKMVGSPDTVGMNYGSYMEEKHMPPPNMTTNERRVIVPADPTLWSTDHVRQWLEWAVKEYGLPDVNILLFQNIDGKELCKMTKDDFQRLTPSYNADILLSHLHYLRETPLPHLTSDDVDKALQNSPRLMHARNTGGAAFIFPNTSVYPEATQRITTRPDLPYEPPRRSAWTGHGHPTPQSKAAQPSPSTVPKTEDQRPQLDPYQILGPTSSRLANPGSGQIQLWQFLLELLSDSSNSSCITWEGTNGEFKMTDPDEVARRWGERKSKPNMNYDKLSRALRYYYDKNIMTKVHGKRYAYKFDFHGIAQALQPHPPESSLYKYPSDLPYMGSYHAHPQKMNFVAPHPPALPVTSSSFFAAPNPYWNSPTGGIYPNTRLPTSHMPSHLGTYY
How it was run: as §1

[5] = target: ELF1 (Homo sapiens, UniProt P32519 1-619); details: protein: recombinant; tags: N-terminal GST; dsDNA, one strand shown
How it was run: as §1

[6] = target: T5, EHF (Homo sapiens, UniProt Q9NZC4 1-300); details: protein: recombinant; tags: N-terminal GST; dsDNA, one strand shown
T5 sequence: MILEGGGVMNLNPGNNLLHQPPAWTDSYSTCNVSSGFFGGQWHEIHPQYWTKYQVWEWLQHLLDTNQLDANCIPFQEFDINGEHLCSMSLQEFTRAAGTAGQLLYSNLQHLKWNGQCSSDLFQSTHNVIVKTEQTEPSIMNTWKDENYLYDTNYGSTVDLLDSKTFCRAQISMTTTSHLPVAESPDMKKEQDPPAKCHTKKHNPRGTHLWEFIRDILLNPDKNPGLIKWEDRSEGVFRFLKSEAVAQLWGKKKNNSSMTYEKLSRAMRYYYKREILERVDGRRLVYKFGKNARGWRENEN
How it was run: as §1

[7] = target: SPI1 (Homo sapiens, UniProt P17947 1-270); details: protein: recombinant; tags: N-terminal GST; dsDNA, one strand shown
How it was run: as §1

[8] = target: SPIB (Homo sapiens, UniProt Q01892 1-262); details: protein: recombinant; tags: N-terminal GST; dsDNA, one strand shown
How it was run: as §1

[9] = target: T6, ELK3 (Homo sapiens, UniProt P41970 1-407); details: protein: recombinant; tags: N-terminal GST; dsDNA, one strand shown
T6 sequence: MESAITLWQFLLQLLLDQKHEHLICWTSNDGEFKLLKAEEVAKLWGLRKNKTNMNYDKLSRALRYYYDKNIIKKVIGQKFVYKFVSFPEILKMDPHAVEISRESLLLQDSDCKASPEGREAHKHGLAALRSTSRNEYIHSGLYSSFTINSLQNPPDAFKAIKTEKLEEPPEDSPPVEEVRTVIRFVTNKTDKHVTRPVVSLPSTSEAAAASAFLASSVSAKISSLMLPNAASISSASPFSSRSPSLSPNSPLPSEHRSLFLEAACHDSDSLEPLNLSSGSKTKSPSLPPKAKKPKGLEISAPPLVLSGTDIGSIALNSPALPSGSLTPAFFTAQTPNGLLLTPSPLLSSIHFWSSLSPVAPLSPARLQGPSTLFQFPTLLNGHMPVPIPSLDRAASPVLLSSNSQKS
How it was run: as §1

[10] = target: T7, FEV (Homo sapiens, UniProt Q99581 1-238); details: protein: recombinant; tags: N-terminal GST; dsDNA, one strand shown
T7 sequence: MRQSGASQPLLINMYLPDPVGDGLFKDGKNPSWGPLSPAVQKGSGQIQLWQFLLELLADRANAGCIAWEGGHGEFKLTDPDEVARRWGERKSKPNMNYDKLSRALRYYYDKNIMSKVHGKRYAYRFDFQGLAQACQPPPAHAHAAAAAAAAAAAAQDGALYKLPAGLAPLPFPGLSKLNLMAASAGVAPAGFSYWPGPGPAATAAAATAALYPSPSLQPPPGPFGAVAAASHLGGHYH
How it was run: as §1

[11] = target: ETV5 (Homo sapiens, UniProt P41161 1-510); details: protein: recombinant; tags: N-terminal GST; dsDNA, one strand shown
How it was run: as §1

[12] = target: HSF1 (Homo sapiens, UniProt Q00613 1-529); details: protein: recombinant; tags: N-terminal GST; chain copies: 3; dsDNA, one strand shown
How it was run: as §1

[13] = target: T8, SPIC (Homo sapiens, UniProt Q8N5J4 1-248); details: protein: recombinant; tags: N-terminal GST; dsDNA, one strand shown
T8 sequence: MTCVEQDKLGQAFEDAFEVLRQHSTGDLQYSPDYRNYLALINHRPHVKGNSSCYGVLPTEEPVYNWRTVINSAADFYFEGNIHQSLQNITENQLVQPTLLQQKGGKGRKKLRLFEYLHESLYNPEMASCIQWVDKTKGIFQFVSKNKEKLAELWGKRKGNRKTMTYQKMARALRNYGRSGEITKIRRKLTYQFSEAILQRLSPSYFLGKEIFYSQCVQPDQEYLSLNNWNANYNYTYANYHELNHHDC
How it was run: as §1

[14] = target: ELF4 (Homo sapiens, UniProt Q99607 1-663); details: protein: recombinant; tags: N-terminal GST; dsDNA, one strand shown
How it was run: as §1

[15] = target: T9, ELK4 (Homo sapiens, UniProt P28324-2 1-405); details: protein: recombinant; tags: N-terminal GST; dsDNA, one strand shown
T9 sequence: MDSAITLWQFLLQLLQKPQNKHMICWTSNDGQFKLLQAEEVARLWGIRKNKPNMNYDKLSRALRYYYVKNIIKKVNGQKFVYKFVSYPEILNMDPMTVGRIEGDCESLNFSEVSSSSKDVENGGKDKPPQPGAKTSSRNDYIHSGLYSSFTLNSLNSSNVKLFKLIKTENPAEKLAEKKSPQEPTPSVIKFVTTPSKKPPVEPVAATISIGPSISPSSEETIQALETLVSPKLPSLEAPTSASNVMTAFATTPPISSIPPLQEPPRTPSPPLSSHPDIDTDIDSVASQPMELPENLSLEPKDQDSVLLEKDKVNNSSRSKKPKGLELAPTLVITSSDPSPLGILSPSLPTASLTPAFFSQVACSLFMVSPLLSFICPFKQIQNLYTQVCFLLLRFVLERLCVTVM
How it was run: as §1

[16] = target: T10, ETV2 (Homo sapiens, UniProt O00321 1-342); details: protein: recombinant; tags: N-terminal GST; dsDNA, one strand shown
T10 sequence: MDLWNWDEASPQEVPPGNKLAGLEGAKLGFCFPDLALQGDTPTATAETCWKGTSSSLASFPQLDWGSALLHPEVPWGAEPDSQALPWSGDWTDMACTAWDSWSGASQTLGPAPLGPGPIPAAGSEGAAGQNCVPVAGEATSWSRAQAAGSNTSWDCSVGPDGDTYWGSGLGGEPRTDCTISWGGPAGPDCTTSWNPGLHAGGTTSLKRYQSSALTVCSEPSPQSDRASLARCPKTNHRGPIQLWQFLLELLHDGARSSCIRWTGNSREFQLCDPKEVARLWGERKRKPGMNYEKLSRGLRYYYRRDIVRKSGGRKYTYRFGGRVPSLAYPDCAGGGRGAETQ
How it was run: as §1

[17] = target: T11, ELF3 (Homo sapiens, UniProt P78545 1-371); details: protein: recombinant; tags: N-terminal GST; dsDNA, one strand shown
T11 sequence: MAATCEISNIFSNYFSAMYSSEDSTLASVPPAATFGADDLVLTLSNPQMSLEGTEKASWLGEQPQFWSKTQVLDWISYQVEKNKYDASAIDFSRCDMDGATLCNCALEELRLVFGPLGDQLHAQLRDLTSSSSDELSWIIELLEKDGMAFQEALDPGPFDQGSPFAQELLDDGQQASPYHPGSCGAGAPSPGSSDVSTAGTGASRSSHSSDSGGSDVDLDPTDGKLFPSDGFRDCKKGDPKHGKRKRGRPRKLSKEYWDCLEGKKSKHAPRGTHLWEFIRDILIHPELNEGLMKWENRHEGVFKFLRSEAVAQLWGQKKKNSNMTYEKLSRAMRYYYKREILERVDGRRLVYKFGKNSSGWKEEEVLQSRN
How it was run: as §1

[18] = target: CRX (Homo sapiens, UniProt O43186 1-299); details: protein: recombinant; tags: N-terminal GST; dsDNA, one strand shown
How it was run: as §1

[19] = target: ETV1 (Homo sapiens, UniProt P50549 1-477); details: protein: recombinant; tags: N-terminal GST; dsDNA, one strand shown
How it was run: as §1

Sequence of ELF1 (P32519 whole entry): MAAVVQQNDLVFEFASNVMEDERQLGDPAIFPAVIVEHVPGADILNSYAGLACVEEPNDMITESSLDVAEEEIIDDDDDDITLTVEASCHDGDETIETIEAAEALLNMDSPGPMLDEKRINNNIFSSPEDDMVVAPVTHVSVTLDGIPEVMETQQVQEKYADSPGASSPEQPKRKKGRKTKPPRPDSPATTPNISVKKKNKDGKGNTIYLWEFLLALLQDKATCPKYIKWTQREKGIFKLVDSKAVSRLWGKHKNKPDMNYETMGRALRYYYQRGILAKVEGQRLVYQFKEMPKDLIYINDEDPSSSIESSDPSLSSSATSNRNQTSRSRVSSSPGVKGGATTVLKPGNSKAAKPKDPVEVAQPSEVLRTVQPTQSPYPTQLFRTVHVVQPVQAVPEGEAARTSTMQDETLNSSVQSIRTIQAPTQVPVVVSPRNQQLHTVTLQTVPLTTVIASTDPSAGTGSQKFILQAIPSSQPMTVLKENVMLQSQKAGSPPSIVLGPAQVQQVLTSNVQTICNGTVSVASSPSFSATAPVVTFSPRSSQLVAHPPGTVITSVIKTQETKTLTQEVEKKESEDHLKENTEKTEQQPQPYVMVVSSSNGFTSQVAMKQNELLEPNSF
Sequence of ELF4 (Q99607 whole entry): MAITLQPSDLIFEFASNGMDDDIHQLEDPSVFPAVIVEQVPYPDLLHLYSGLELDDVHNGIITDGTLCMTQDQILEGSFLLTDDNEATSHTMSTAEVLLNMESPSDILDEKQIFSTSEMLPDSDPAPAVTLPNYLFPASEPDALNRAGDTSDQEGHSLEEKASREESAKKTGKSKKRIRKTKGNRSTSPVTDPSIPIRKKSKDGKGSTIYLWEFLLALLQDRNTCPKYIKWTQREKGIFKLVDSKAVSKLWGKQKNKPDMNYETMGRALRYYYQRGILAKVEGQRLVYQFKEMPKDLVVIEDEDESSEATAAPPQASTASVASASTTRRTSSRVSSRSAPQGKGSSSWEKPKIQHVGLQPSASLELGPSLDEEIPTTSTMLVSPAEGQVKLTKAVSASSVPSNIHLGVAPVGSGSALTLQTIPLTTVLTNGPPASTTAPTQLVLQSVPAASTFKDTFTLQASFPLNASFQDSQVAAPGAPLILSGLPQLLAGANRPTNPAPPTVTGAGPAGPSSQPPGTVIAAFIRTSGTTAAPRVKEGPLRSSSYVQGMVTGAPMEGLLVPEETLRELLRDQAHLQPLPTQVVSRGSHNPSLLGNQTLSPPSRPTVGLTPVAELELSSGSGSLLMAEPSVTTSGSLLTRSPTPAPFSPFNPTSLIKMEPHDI
Sequence of SPIB (Q01892 whole entry): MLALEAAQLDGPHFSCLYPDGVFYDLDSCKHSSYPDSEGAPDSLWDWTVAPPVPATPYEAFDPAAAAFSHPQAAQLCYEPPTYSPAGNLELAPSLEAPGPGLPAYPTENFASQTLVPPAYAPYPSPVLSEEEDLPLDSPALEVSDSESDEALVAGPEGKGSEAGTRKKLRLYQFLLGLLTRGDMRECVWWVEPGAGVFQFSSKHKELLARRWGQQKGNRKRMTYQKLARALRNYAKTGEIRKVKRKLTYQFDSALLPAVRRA
Sequence of ETV1 (P50549 whole entry): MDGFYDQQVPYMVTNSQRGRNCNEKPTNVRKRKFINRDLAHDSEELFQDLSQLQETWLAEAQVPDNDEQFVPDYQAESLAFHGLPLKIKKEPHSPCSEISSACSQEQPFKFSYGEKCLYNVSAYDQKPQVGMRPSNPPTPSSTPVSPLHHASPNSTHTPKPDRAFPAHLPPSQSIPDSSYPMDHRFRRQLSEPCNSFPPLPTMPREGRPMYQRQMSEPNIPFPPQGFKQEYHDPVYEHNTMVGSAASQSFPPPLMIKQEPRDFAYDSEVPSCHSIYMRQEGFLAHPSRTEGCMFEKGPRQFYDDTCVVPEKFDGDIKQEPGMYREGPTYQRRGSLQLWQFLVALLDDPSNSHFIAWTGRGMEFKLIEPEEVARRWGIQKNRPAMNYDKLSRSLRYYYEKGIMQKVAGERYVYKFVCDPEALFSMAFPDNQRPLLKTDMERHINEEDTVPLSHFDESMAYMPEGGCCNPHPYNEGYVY
Sequence of CRX (O43186 whole entry): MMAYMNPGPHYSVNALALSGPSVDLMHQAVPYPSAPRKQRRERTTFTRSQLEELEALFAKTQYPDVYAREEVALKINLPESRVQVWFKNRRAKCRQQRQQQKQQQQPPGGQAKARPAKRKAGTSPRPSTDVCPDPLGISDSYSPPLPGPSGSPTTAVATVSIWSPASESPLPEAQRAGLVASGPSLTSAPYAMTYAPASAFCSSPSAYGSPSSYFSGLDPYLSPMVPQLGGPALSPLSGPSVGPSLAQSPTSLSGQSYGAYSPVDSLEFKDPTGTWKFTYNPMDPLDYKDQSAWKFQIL
Sequence of ETV5 (P41161 whole entry): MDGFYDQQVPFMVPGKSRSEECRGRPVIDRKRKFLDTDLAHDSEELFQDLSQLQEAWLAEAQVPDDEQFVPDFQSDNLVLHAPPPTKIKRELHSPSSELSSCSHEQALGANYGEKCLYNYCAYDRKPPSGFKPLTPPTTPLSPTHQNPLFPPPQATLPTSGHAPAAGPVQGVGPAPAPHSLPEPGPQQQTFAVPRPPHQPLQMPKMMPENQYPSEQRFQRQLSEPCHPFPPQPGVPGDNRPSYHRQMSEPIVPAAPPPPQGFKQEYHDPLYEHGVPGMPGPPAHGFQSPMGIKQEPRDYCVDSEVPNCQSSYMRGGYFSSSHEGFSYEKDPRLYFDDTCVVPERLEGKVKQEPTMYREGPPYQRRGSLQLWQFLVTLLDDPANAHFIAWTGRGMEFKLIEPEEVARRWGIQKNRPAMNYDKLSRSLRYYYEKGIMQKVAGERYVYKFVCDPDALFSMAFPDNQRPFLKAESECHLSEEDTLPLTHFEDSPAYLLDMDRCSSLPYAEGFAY
Sequence of HSF1 (Q00613 whole entry): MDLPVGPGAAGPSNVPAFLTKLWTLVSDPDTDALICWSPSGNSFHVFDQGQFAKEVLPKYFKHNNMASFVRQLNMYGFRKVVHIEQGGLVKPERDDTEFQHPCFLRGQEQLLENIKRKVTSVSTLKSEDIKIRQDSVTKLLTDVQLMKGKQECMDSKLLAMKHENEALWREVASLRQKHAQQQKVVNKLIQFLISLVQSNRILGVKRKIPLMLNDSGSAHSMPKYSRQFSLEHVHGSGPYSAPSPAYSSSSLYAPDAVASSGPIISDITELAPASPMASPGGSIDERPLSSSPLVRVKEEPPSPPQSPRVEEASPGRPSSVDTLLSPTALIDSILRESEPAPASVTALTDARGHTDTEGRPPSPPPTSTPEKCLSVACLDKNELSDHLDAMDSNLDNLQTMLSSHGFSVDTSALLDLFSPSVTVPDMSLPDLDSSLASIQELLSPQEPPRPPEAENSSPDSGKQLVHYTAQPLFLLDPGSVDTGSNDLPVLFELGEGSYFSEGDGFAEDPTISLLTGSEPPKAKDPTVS

ATTCAA
binding signal [1]: 1.26 fold enrichment (6-mer frequency, TF over GST control)
binding signal [2]: 1.34 fold enrichment (6-mer frequency, TF over GST control)
binding signal [3]: 1.4 fold enrichment (6-mer frequency, TF over GST control)
binding signal [4]: 1.36 fold enrichment (6-mer frequency, TF over GST control)
binding signal [5]: 1.39 fold enrichment (6-mer frequency, TF over GST control)
binding signal [6]: 1.41 fold enrichment (6-mer frequency, TF over GST control)
binding signal [7]: 1.31 fold enrichment (6-mer frequency, TF over GST control)
binding signal [8]: 1.34 fold enrichment (6-mer frequency, TF over GST control)
binding signal [9]: 1.39 fold enrichment (6-mer frequency, TF over GST control)
binding signal [10]: 1.27 fold enrichment (6-mer frequency, TF over GST control)
binding signal [11]: 1.32 fold enrichment (6-mer frequency, TF over GST control)
binding signal [12]: 1.32 fold enrichment (6-mer frequency, TF over GST control)
binding signal [13]: 1.32 fold enrichment (6-mer frequency, TF over GST control)
binding signal [14]: 1.34 fold enrichment (6-mer frequency, TF over GST control)
binding signal [15]: 1.39 fold enrichment (6-mer frequency, TF over GST control)
binding signal [16]: 1.38 fold enrichment (6-mer frequency, TF over GST control)
binding signal [17]: 1.38 fold enrichment (6-mer frequency, TF over GST control)
binding signal [18]: 1.36 fold enrichment (6-mer frequency, TF over GST control)
binding signal [19]: 1.32 fold enrichment (6-mer frequency, TF over GST control)
